# Assay results as given in the supplement of paper PMC6897291.
# Counter-ions that a name gives are not always drawn.
# Tests used:
# [1] = tested on: RIVA; assay: growth inhibition by drug alone (1 - RLU/untreated control) (fraction); higher = stronger inhibition; settings: 177Lu-lilotomab satetraxetan 0 ug/ml
# Outline: (§1)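 Growth inhibition was calculated from RealTime-Glo RLU against untreated no-drug wells. Values equal 1 − RLU/mean of 48 untreated no-drug wells per plate, read daily from day 3 after 1 h at 37°C. RIVA and U-2932 cells, with or without 18 h pretreatment by a radiolabelled anti-CD37 antibody conjugate (~600 MBq/mg; 0.5 µg/ml RIVA, 1 µg/ml U-2932), were washed and plated at 3,000 cells/well on compound-printed plates at 10/100 nM (RIVA) or 10/1,000 nM (U-2932).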
# [2] = tested on: U-2932; assay: growth inhibition by drug plus 177Lu-lilotomab satetraxetan (1 - RLU/untreated control) (fraction); higher = stronger inhibition; settings: 177Lu-lilotomab satetraxetan 1 ug/ml
# Outline: as §1
# [3] = tested on: RIVA; assay: as above; settings: 177Lu-lilotomab satetraxetan 0.5 ug/ml
# Outline: as §1
# [4] = tested on: U-2932; assay: growth inhibition by drug alone (1 - RLU/untreated control) (fraction); higher = stronger inhibition; settings: 177Lu-lilotomab satetraxetan 0 ug/ml
# Outline: as §1
structure (smiles),measurement,setting,value
Cc1cn(-c2cc(NC(=O)c3ccc(C)c(Nc4nccc(-c5cccnc5)n4)c3)cc(C(F)(F)F)c2)cn1 [Nilotinib (AMN-107)],growth inhibition by drug alone,"[1]; 10 nM, time (day): 3",-0.0335
same,growth inhibition by drug alone,"[1]; 10 nM, time (day): 4",-0.0957
same,growth inhibition by drug alone,"[1]; 10 nM, time (day): 5",-0.159
same,growth inhibition by drug alone,"[1]; 10 nM, time (day): 6",-0.318
same,growth inhibition by drug alone,"[1]; 100 nM, time (day): 3",-0.122
same,growth inhibition by drug alone,"[1]; 100 nM, time (day): 4",-0.118
same,growth inhibition by drug alone,"[1]; 100 nM, time (day): 5",-0.0918
same,growth inhibition by drug alone,"[1]; 100 nM, time (day): 6",-0.17
same,growth inhibition by drug plus 177Lu-lilotomab satetraxetan,"[2]; 10 nM, time (day): 3",-0.0417
same,growth inhibition by drug plus 177Lu-lilotomab satetraxetan,"[2]; 10 nM, time (day): 4",-0.0287
same,growth inhibition by drug plus 177Lu-lilotomab satetraxetan,"[2]; 10 nM, time (day): 5",-0.0436
same,growth inhibition by drug plus 177Lu-lilotomab satetraxetan,"[2]; 10 nM, time (day): 6",0.0203
same,growth inhibition by drug plus 177Lu-lilotomab satetraxetan,"[2]; 1000 nM, time (day): 3",-0.141
same,growth inhibition by drug plus 177Lu-lilotomab satetraxetan,"[2]; 1000 nM, time (day): 4",-0.0418
same,growth inhibition by drug plus 177Lu-lilotomab satetraxetan,"[2]; 1000 nM, time (day): 5",-0.0875
same,growth inhibition by drug plus 177Lu-lilotomab satetraxetan,"[2]; 1000 nM, time (day): 6",-0.155
Cc1oc(S(=O)(=O)N2CCCCC2)cc1NC(=O)Nc1ccccc1,growth inhibition by drug alone,"[1]; 10 nM, time (day): 3",0.0245
same,growth inhibition by drug alone,"[1]; 10 nM, time (day): 4",0.075
same,growth inhibition by drug alone,"[1]; 10 nM, time (day): 5",-0.0191
same,growth inhibition by drug alone,"[1]; 10 nM, time (day): 6",-0.188
same,growth inhibition by drug alone,"[1]; 100 nM, time (day): 3",0.0283
same,growth inhibition by drug alone,"[1]; 100 nM, time (day): 4",0.0927
same,growth inhibition by drug alone,"[1]; 100 nM, time (day): 5",0.052
same,growth inhibition by drug alone,"[1]; 100 nM, time (day): 6",-0.0369
same,growth inhibition by drug plus 177Lu-lilotomab satetraxetan,"[2]; 10 nM, time (day): 3",0.0412
same,growth inhibition by drug plus 177Lu-lilotomab satetraxetan,"[2]; 10 nM, time (day): 4",0.101
same,growth inhibition by drug plus 177Lu-lilotomab satetraxetan,"[2]; 10 nM, time (day): 5",0.11
same,growth inhibition by drug plus 177Lu-lilotomab satetraxetan,"[2]; 10 nM, time (day): 6",0.174
same,growth inhibition by drug plus 177Lu-lilotomab satetraxetan,"[2]; 1000 nM, time (day): 3",-0.0876
same,growth inhibition by drug plus 177Lu-lilotomab satetraxetan,"[2]; 1000 nM, time (day): 4",0.0154
same,growth inhibition by drug plus 177Lu-lilotomab satetraxetan,"[2]; 1000 nM, time (day): 5",-0.000234
same,growth inhibition by drug plus 177Lu-lilotomab satetraxetan,"[2]; 1000 nM, time (day): 6",0.0155
same,growth inhibition by drug plus 177Lu-lilotomab satetraxetan,"[3]; 10 nM, time (day): 3",0.422
same,growth inhibition by drug plus 177Lu-lilotomab satetraxetan,"[3]; 10 nM, time (day): 4",0.557
same,growth inhibition by drug plus 177Lu-lilotomab satetraxetan,"[3]; 10 nM, time (day): 5",0.585
same,growth inhibition by drug plus 177Lu-lilotomab satetraxetan,"[3]; 10 nM, time (day): 6",0.576
same,growth inhibition by drug plus 177Lu-lilotomab satetraxetan,"[3]; 100 nM, time (day): 3",0.511
same,growth inhibition by drug plus 177Lu-lilotomab satetraxetan,"[3]; 100 nM, time (day): 4",0.598
same,growth inhibition by drug plus 177Lu-lilotomab satetraxetan,"[3]; 100 nM, time (day): 5",0.601
same,growth inhibition by drug plus 177Lu-lilotomab satetraxetan,"[3]; 100 nM, time (day): 6",0.574
O=C1[C@H](CC[C@H](O)c2ccc(F)cc2)[C@@H](c2ccc(O)cc2)N1c1ccc(F)cc1 [Ezetimibe (Zetia)],growth inhibition by drug alone,"[1]; 10 nM, time (day): 3",0.0453
same,growth inhibition by drug alone,"[1]; 10 nM, time (day): 4",0.0693
same,growth inhibition by drug alone,"[1]; 10 nM, time (day): 5",-0.0268
same,growth inhibition by drug alone,"[1]; 10 nM, time (day): 6",-0.174
same,growth inhibition by drug alone,"[1]; 100 nM, time (day): 3",-0.17
same,growth inhibition by drug alone,"[1]; 100 nM, time (day): 4",-0.068
same,growth inhibition by drug alone,"[1]; 100 nM, time (day): 5",-0.0985
same,growth inhibition by drug alone,"[1]; 100 nM, time (day): 6",-0.21
same,growth inhibition by drug plus 177Lu-lilotomab satetraxetan,"[2]; 10 nM, time (day): 3",0.101
same,growth inhibition by drug plus 177Lu-lilotomab satetraxetan,"[2]; 10 nM, time (day): 4",0.145
same,growth inhibition by drug plus 177Lu-lilotomab satetraxetan,"[2]; 10 nM, time (day): 5",0.218
same,growth inhibition by drug plus 177Lu-lilotomab satetraxetan,"[2]; 10 nM, time (day): 6",0.274
same,growth inhibition by drug plus 177Lu-lilotomab satetraxetan,"[2]; 1000 nM, time (day): 3",0.142
same,growth inhibition by drug plus 177Lu-lilotomab satetraxetan,"[2]; 1000 nM, time (day): 4",0.17
same,growth inhibition by drug plus 177Lu-lilotomab satetraxetan,"[2]; 1000 nM, time (day): 5",0.216
same,growth inhibition by drug plus 177Lu-lilotomab satetraxetan,"[2]; 1000 nM, time (day): 6",0.332
same,growth inhibition by drug plus 177Lu-lilotomab satetraxetan,"[3]; 10 nM, time (day): 3",0.537
same,growth inhibition by drug plus 177Lu-lilotomab satetraxetan,"[3]; 10 nM, time (day): 4",0.594
same,growth inhibition by drug plus 177Lu-lilotomab satetraxetan,"[3]; 10 nM, time (day): 5",0.604
same,growth inhibition by drug plus 177Lu-lilotomab satetraxetan,"[3]; 10 nM, time (day): 6",0.623
same,growth inhibition by drug plus 177Lu-lilotomab satetraxetan,"[3]; 100 nM, time (day): 3",0.406
same,growth inhibition by drug plus 177Lu-lilotomab satetraxetan,"[3]; 100 nM, time (day): 4",0.479
same,growth inhibition by drug plus 177Lu-lilotomab satetraxetan,"[3]; 100 nM, time (day): 5",0.489
same,growth inhibition by drug plus 177Lu-lilotomab satetraxetan,"[3]; 100 nM, time (day): 6",0.494
COC(=O)C1=C(C)NC(C)=C(C(=O)OCCCN2CCC(c3ccccc3)(c3ccccc3)CC2)[C@H]1c1cccc([N+](=O)[O-])c1 [S-(+)-Niguldipine hydrochloride],growth inhibition by drug alone,"[4]; 10 nM, time (day): 3",0.0443
same,growth inhibition by drug alone,"[4]; 10 nM, time (day): 4",0.0164
same,growth inhibition by drug alone,"[4]; 10 nM, time (day): 5",-0.0556
same,growth inhibition by drug alone,"[4]; 10 nM, time (day): 6",-0.116
same,growth inhibition by drug alone,"[4]; 1000 nM, time (day): 3",0.105
same,growth inhibition by drug alone,"[4]; 1000 nM, time (day): 4",0.109
same,growth inhibition by drug alone,"[4]; 1000 nM, time (day): 5",0.032
same,growth inhibition by drug alone,"[4]; 1000 nM, time (day): 6",0.0169
same,growth inhibition by drug alone,"[1]; 10 nM, time (day): 3",0.00175
same,growth inhibition by drug alone,"[1]; 10 nM, time (day): 4",-0.0387
same,growth inhibition by drug alone,"[1]; 10 nM, time (day): 5",-0.0555
same,growth inhibition by drug alone,"[1]; 10 nM, time (day): 6",-0.128
same,growth inhibition by drug alone,"[1]; 100 nM, time (day): 3",-0.336
same,growth inhibition by drug alone,"[1]; 100 nM, time (day): 4",-0.283
same,growth inhibition by drug alone,"[1]; 100 nM, time (day): 5",-0.288
same,growth inhibition by drug alone,"[1]; 100 nM, time (day): 6",-0.329
same,growth inhibition by drug plus 177Lu-lilotomab satetraxetan,"[2]; 10 nM, time (day): 3",-0.0121
same,growth inhibition by drug plus 177Lu-lilotomab satetraxetan,"[2]; 10 nM, time (day): 4",0.0306
same,growth inhibition by drug plus 177Lu-lilotomab satetraxetan,"[2]; 10 nM, time (day): 5",0.0867
same,growth inhibition by drug plus 177Lu-lilotomab satetraxetan,"[2]; 10 nM, time (day): 6",0.111
same,growth inhibition by drug plus 177Lu-lilotomab satetraxetan,"[2]; 1000 nM, time (day): 3",0.113
same,growth inhibition by drug plus 177Lu-lilotomab satetraxetan,"[2]; 1000 nM, time (day): 4",0.151
same,growth inhibition by drug plus 177Lu-lilotomab satetraxetan,"[2]; 1000 nM, time (day): 5",0.317
same,growth inhibition by drug plus 177Lu-lilotomab satetraxetan,"[2]; 1000 nM, time (day): 6",0.268
O=c1oc2c(O)c(O)cc3c(=O)oc4c(O)c(O)cc1c4c23 [Ellagic acid],growth inhibition by drug alone,"[1]; 10 nM, time (day): 3",-0.12
same,growth inhibition by drug alone,"[1]; 10 nM, time (day): 4",-0.115
same,growth inhibition by drug alone,"[1]; 10 nM, time (day): 5",-0.166
same,growth inhibition by drug alone,"[1]; 10 nM, time (day): 6",-0.332
same,growth inhibition by drug alone,"[1]; 100 nM, time (day): 3",-0.107
same,growth inhibition by drug alone,"[1]; 100 nM, time (day): 4",-0.127
same,growth inhibition by drug alone,"[1]; 100 nM, time (day): 5",-0.152
same,growth inhibition by drug alone,"[1]; 100 nM, time (day): 6",-0.219
same,growth inhibition by drug plus 177Lu-lilotomab satetraxetan,"[2]; 10 nM, time (day): 3",-0.0253
same,growth inhibition by drug plus 177Lu-lilotomab satetraxetan,"[2]; 10 nM, time (day): 4",-0.00558
same,growth inhibition by drug plus 177Lu-lilotomab satetraxetan,"[2]; 10 nM, time (day): 5",0.0162
same,growth inhibition by drug plus 177Lu-lilotomab satetraxetan,"[2]; 10 nM, time (day): 6",0.137
same,growth inhibition by drug plus 177Lu-lilotomab satetraxetan,"[2]; 1000 nM, time (day): 3",-0.104
same,growth inhibition by drug plus 177Lu-lilotomab satetraxetan,"[2]; 1000 nM, time (day): 4",-0.00651
same,growth inhibition by drug plus 177Lu-lilotomab satetraxetan,"[2]; 1000 nM, time (day): 5",0.0116
same,growth inhibition by drug plus 177Lu-lilotomab satetraxetan,"[2]; 1000 nM, time (day): 6",0.067
same,growth inhibition by drug plus 177Lu-lilotomab satetraxetan,"[3]; 10 nM, time (day): 3",0.371
same,growth inhibition by drug plus 177Lu-lilotomab satetraxetan,"[3]; 10 nM, time (day): 4",0.481
same,growth inhibition by drug plus 177Lu-lilotomab satetraxetan,"[3]; 10 nM, time (day): 5",0.517
same,growth inhibition by drug plus 177Lu-lilotomab satetraxetan,"[3]; 10 nM, time (day): 6",0.531
same,growth inhibition by drug plus 177Lu-lilotomab satetraxetan,"[3]; 100 nM, time (day): 3",0.323
same,growth inhibition by drug plus 177Lu-lilotomab satetraxetan,"[3]; 100 nM, time (day): 4",0.399
same,growth inhibition by drug plus 177Lu-lilotomab satetraxetan,"[3]; 100 nM, time (day): 5",0.402
same,growth inhibition by drug plus 177Lu-lilotomab satetraxetan,"[3]; 100 nM, time (day): 6",0.388
